Among all 53,000 sequences or so, about 3,700 (7%) were called active.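 How the source made its calls: active means gene knockdowns whose robust z-score for IL-1 alpha signal is at least 2 or at most -2, so actives lie on both sides; inactive means the rest.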 Only a selection was taken, and actives are over-represented in it overall.
Assay: Components of the Cytosolic LPS Sensing Pathway: Gene Identification via Genome-wide siRNA Screen
Details: RAW264.7 macrophages, IL-1a HTRF, actives lie on both sides, screened at 100 nM (by protocol), cells primed 5 h with Pam3CSK4 first
From the text: Non-canonical inflammasome activation by cytosolic LPS is a critical component of the host response to Gram-negative bacterial infection, however we lack a comprehensive understanding of the cellular processes that control this pathway. Here we describe a genome-wide siRNA screen to identify genes regulating the mouse macrophage IL-1 alpha response to cytosolic LPS.
RAW264.7 cells were maintained in complete DMEM media, comprising DMEM with 4.5 g/L glucose, 10% FBS (Gemini Bio-Products, West Sacramento, CA), 2 mM Glutamine (Lonza) and 20 mM HEPES (Lonza), hereafter complete DMEM.
The RNAi screen was conducted in 384-well format using the Ambion Silencer Mouse Genome siRNA Library (#4391425), which consists of three unique, nonoverlapping, nonpooled siRNAs for each of 17,000 gene targets. siRNA reagents ([…]) were stamped into 384-well white flat-bottom microplates (Corning, 3570) using a Velocity11 VPrep liquid handling system (Agilent) integrated into a BioCel robotic platform (Agilent) in columns 1-22, leaving columns 23-24 empty for negative (Ambion, Negative control #1) and positive (mouse Casp4) controls, respectively. The median value of each plate's negative control column was used to normalize sample wells, and the positive control was used to assess transfection efficiency and assay performance.
Lipofectamine RNAiMAX Transfection Reagent ([…]; Invitrogen) was added in […] serum-free, antibiotic-free media to plate wells using a Thermo Scientific Matrix WellMate and Microplate Stacker. Plates were incubated for 45 min at room temperature to allow for the sufficient formation of siRNA-lipid complexes. Cells were seeded at a density of 1x10^4 cells per well in 20 microL media containing 20% (vol/vol) FBS without antibiotics. The final concentration of siRNA in each well was 100 nM. Cells were cultured for 48h at 37 degrees C in 5% CO2 before addition of […] of TLR ligand Pam3CSK4 for 5 hours. The medium was then removed, replaced with […] growth media and cell were transfected with […] of LipidA and TransIT-TKO (Mirus) for 24 hour. At the end of the LipidA treatment, […] of supernatant was transferred to a 384 Greiner Bio-one non-binding low volume plate and […] of IL-1a HTRF reagent (Cisbio, 62MIL1APEH) was added and incubated at room temperature overnight. The plates were read on an EnVision plate reader (PerkinElmer). Cell viability was measured by adding 20ul Cell Titer Glo to the original plate and running a luminescence read on the EnVision. The quantified IL-1a signal for each siRNA gene-targeted well was divided by the median of the negative control wells and multiplied by 100 to achieve a negative control normalized value for each well/siRNA. This normalized value was then used to generate a robust z-score by first taking the log of each value and then by subtracting the median and dividing by the […].
With GGAAGAUUUGGAAAAUGGATT against Dph3 the z-score was -2.19 (active). In the case of GCCAACAAUAUAAUUCAAGTT against Abca5, the z-score is reported as 1.64 (inactive). In the case of GGGCUCCACUACCUAAUCATT against Gpr83, the z-score is reported as -1.07 (inactive). For GGUACUUUAUAGGAACAGUTT against Zbtb41, the z-score was -0.973 (inactive). For GGUGUGAUGCUUGAGUGUCTT against Skint3, the z-score was 2.08 (active). With GGUAAAAGACUAAAGAAGATT against Coch the z-score was -0.485 (inactive). With GCAUCCCGACUACAAGUACTT against Sox21 the z-score was -2.06 (active). With GCUGGUUAGACCCUUCCAATT against Hnf4g the z-score was 3.56 (active). With GCCUCAUUUGAUCAAUGUCTT against Actr2 the z-score was 1.86 (inactive). For GCCUAUUGUCAGAAAAGUUTT against Usp4, the z-score was -0.385 (inactive). In the case of GGUUAUUGAUGUGACGAUGTT against Rem2, the z-score is reported as 1.36 (inactive). In the case of GGACAAAUCAGUUCUGCGUTT against Car13, the z-score is reported as 0.105 (inactive). With GGACAUCGAAGUCCAACACTT against Plekhm1 the z-score was -0.501 (inactive). For GGAUUUUGAUCUAAUGAGATT against Zfp354c, the z-score was 0.366 (inactive). In the case of GGUCCACUUGCCAUCUAUUTT against Zfp54, the z-score is reported as -1.09 (inactive). For GGGCAGCAUCGGACUAAAUTT against Agtr1a, the z-score was 2.35 (active). In the case of GCAAGGACUCUCAUGGUUGTT against Zfand1, the z-score is reported as -0.0357 (inactive). With CCCUAACUCUGUUAAUGCATT against Casp14 the z-score was -0.627 (inactive). In the case of GCAAGUCCUCUACCUUCUCTT against Vmn1r210, the z-score is reported as -1.65 (inactive). With CGAGACUCUAUCUUUGUCCTT against St3gal3 the z-score was -0.785 (inactive). For GGUACUCUCAUUAUCUUUCTT against Tlr8, the z-score was -0.217 (inactive). With GGUUGUACUGAGUAGCUGGTT against Slc7a4 the z-score was 0.997 (inactive). For CCUGGCAGUAAAAGAUUGCTT against Ndst3, the z-score was 0.836 (inactive). In the case of GGCAUUAAUAUGUCUGACUTT against Tada1, the z-score is reported as -0.0627 (inactive). With GGCAAACCAGGAAAAGGUCTT against Abhd2 the z-score was -2.33 (active). For GCACAGUACCAUAACGGCUTT against Nampt, the z-score was -2.06 (active). In the case of “GGCCAUUAACCAGUCUAUCTT against Cdhr5”, the z-score is reported as 0.977 (inactive). With GGAAGUAUUAAUGUACAACTT against Msmo1 the z-score was 0.0519 (inactive). For GGACUUUGUGGAGAAUGUCTT against Cyp1a2, the z-score was -0.876 (inactive). With GGUGAAUUCAACUCUCUAATT against Decr1 the z-score was 2.43 (active). With CCAUGCCCACUGGAUAGAUTT against Nat14 the z-score was -1.21 (inactive). For GGAAUUCUCUAUACCAAGATT against P2ry10b, the z-score was 0.51 (inactive). For CCCAGAACACCGUAUACUUTT against Itga3, the z-score was 3.95 (active). In the case of GGCAUUAUGAGCAUCUCGGTT against Tnfrsf11a, the z-score is reported as -0.394 (inactive). In the case of GGAGGUCAAAGUAAACUGGTT against Tial1, the z-score is reported as 2.2 (active). In the case of GGAAAGACAAAAUCUAUGATT against Peg3, the z-score is reported as -0.777 (inactive). For GUCAGAUCUCAGAAUCAUGTT against Ercc6l2, the z-score was -2.27 (active). In the case of GCAGCAAUACAUCCUUCAUTT against Cdh1, the z-score is reported as 1.12 (inactive). In the case of GGUUGAAGAUGAAAGAAGATT against Sin3a, the z-score is reported as 0.132 (inactive). With CCAAUGAGUUAAUCACCUUTT against Olfr1135 the z-score was 0.587 (inactive). For CCCAUGCUUAUUACCGAGATT against Rab37, the z-score was 0.0517 (inactive). In the case of GCUGCUAUCCAGAAGGUAUTT against Egr2, the z-score is reported as -2.04 (active). With GCAAGGUCAAUCAAUCGUATT against Taar1 the z-score was 0.548 (inactive). With GGGACUAGACUUCUUCGGATT against Ddx52 the z-score was 0.186 (inactive). With GGAACACAAUGGGACGAGUTT against Ccl11 the z-score was -1.12 (inactive). With CCCUUGAACAUUCUACUCUTT against 1700012A03Rik the z-score was -0.955 (inactive). With GGUCAACAGUUACAUCGAGTT against Vps33a the z-score was 0.273 (inactive). With GGAAACAACUUUCUAUAACTT against Vmn1r195 the z-score was -0.487 (inactive). For GGACCUGUAUUCUCAGGGATT against Lce1a2, the z-score was -0.251 (inactive). With CCUCAAUUGGAUAAAGAAGTT against Gzma the z-score was 1.7 (inactive). For GCUCGAGGACUAUAUGAAUTT against Xrcc1, the z-score was 2.03 (active). With GGAUAUUGAUGUUUCAAGUTT against Neo1 the z-score was -0.241 (inactive). In the case of GGCUACGAUCCUACAGUGGTT against Rhebl1, the z-score is reported as -0.283 (inactive). With GGAAUCCUGGAUUGAGGAATT against Rhod the z-score was 0.394 (inactive). In the case of GCUCCGUAAGAAGUCUCGUTT against Dhx16, the z-score is reported as -0.676 (inactive). In the case of GAUGAAGAAGAGCAGGCUCTT against Gm5168, the z-score is reported as 1.18 (inactive). With CGGGUGCCGGAAAGUUUAUTT against Klf7 the z-score was 2.84 (active). With GGAGAAAUAACUGAAAUUCTT against Klhl13 the z-score was -0.816 (inactive). With GGAAGUGGUCCACCUGAUCTT against Mms19 the z-score was -0.324 (inactive). With GGAGCAGAUUAAAUCCCUGTT against Krt8 the z-score was 2.46 (active). In the case of GGUGAGCGUGUAGAGAUGCTT against Fbxo45, the z-score is reported as 0.787 (inactive). For GGACCAAGGAAUAUUUCCCTT against Serpinb9b, the z-score was -0.564 (inactive). In the case of GGUCCACUGAUUCUGAUAATT against Cyp4a31, the z-score is reported as 1.79 (inactive). With GCCUGGUUUCUCCCUCAAATT against Pkmyt1 the z-score was -0.567 (inactive). With GGCUGUAAGGGAACAGCUATT against Irf2bp1 the z-score was -0.615 (inactive). For GGAUGGCUACCGAAAAAAUTT against Eif3c, the z-score was 0.967 (inactive). With GGCAUGAUCAGCACAUCACTT against Rpap1 the z-score was 0.578 (inactive). For GGACUCCGUCAUAUACGAATT against Olfr1102, the z-score was -0.187 (inactive). For GGAAGGAAGCUAAAAAACGTT against Gnl3, the z-score was 2.24 (active). In the case of CCAUGUAAGAUGUUAAGUATT against Abcb1a, the z-score is reported as -0.265 (inactive). For GGUCAUGACAGGAUACCCATT against Fam163b, the z-score was -1.99 (inactive). For GCUGGCUGUUGGAUAAGUGTT against Olfr1112, the z-score was 2.45 (active). For GGCCAGAAUAUCAUCGUCATT against Rbks, the z-score was -0.163 (inactive). With CCUCGUCGAGUGGAAAAUUTT against Pxylp1 the z-score was -0.574 (inactive). For CCUGAUCUUAAACAAAGAATT against 2610507B11Rik, the z-score was -0.742 (inactive). With GGACCUGGAGUAUAUGCUGTT against Mgat4f the z-score was -0.611 (inactive). For GGUGAAGAAAGCACUGUUUTT against Olfr980, the z-score was 0.0649 (inactive). In the case of CCUCCCAGUACACUUGAAATT against Cox7a1, the z-score is reported as 0.0752 (inactive). For GGUCUUUUGUAAAAACCCUTT against Sytl2, the z-score was 0.099 (inactive). For GGGAAAUCAGAUAAAGCCCTT against Myl12a, the z-score was 0.874 (inactive). In the case of GGAACUGGAUCCUAGGAUATT against Sh3bp5l, the z-score is reported as -1.35 (inactive). In the case of GGACUGAUGGAUCCUUCCATT against Krtcap3, the z-score is reported as -2.12 (active). With GGACUCUUCAGCUUCCAGUTT against Uts2 the z-score was -0.0543 (inactive). In the case of GGGUGUGUUUUUAUGUGUUTT against Lcp2, the z-score is reported as 2.57 (active). With GCUAUUGGAGGAAUGUAUCTT against Rasgrp4 the z-score was -1.51 (inactive). For “CGGACGAUUCGUGUCAAUUTT against Ppie”, the z-score was 0.619 (inactive). With GGGCUGAAGUGAAACCAGATT against D930048N14Rik the z-score was 0.415 (inactive). With GCCAUUCUAAGCUGCCAAATT against Mcat the z-score was -0.000938 (inactive). With GGCUCCAACAUAGAAAUGATT against Tpbpa the z-score was 0.38 (inactive). With GGGAACCUUACUGUGUUAUTT against Gpr85 the z-score was 0.477 (inactive). For GGGUAGAAUCCAAGAAGCGTT against Hoxb3, the z-score was -2.08 (active). In the case of GGCAGUAGUUAGCAAAUAUTT against Ska1, the z-score is reported as -1.24 (inactive). For GGAUGGAGAAGUUUACUACTT against Yap1, the z-score was 0.714 (inactive). In the case of GCUAUUCUGUCUACGUGUATT against H2bc18, the z-score is reported as -0.356 (inactive). For GGAAGAAAUUCCUAAUGAATT against Igsf11, the z-score was -1.01 (inactive). For CCACACUUCCCUUAUUUAATT against Arpc5, the z-score was 1.35 (inactive). In the case of GGAUCUUUCCUGAUUUAUATT against Ggt5, the z-score is reported as 0.989 (inactive). With GGAAUUUGAAGCUGUCACUTT against Spata2 the z-score was -0.433 (inactive). For GGAUCACUUUUAGUUUUCUTT against C230013L11Rik, the z-score was -0.0242 (inactive). For ACUUCGUAAAAGAGCACAATT against Platr25, the z-score was 1.02 (inactive). In the case of AAAAGCUUCACCUAACUAUTT against Ascc1, the z-score is reported as 1.73 (inactive). For GGGAGAUCUCCAACACCAATT against Dipk1b, the z-score was -1.02 (inactive). With GGAUGAACCAAACCAAUAATT against Mgat4d the z-score was 2.24 (active). With CCACGAGAAGUGGAUAUUATT against Plcxd3 the z-score was -1.1 (inactive). With GGACAAAAGACACAUGUUGTT against Miip the z-score was -0.674 (inactive). With GGAUAAUACAUCCCAAAACTT against Prkar2b the z-score was -0.607 (inactive). With GGUUUUGUUAUGGUAAGUCTT against Vdr the z-score was -0.573 (inactive). With GCCUCUAUUCUACACCACATT against Gpr137 the z-score was -2.1 (active).

— PubChem BioAssay AID1508600 (Functional Genomics Laboratory (NCATS/FGL), 2020)
